# Bioassay records deposited in PubChem by National Center for Advancing Translational Sciences (NCATS).
# D1 PAM – enhances dopamine response at the human D1 receptor | HEK293 TREx D1 cells, calcium flux, dopamine EC20 potentiation | potentiation, % at 10 µM | 360,000 compounds, 0.036% hits | AID 504651; in the data active means potentiation above about 30%; further: 0% is about no effect
# TRHR ag – agonists of human TRH receptor; AID 493084; P34981; TRHR cells, calcium flux fluo-8, FDSS agonist mode; activation, % at 2 µM; 360,000 compounds, 0.18% hits; further: 0% is about no effect
# Target sequence (P34981 whole entry, looked up): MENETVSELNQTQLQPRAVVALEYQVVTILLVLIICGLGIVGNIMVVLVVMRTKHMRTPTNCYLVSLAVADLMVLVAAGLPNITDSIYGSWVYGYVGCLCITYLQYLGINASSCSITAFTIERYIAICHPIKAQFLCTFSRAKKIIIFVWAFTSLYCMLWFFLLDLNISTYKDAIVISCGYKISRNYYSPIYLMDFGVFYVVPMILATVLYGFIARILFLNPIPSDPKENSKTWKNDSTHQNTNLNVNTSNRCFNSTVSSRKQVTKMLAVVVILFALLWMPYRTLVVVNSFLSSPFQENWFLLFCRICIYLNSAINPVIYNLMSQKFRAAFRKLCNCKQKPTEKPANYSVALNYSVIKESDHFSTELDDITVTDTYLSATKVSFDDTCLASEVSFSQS
#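 In this calcium-flux screen, cells bearing human TRHR are dye-loaded with fluo-8, baselined for 10 cycles, then exposed to library compounds; positive kinetic calcium responses during the agonist phase mark hits, with TRH as control.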
# D1 antagonist – antagonists of human D1 dopamine receptor; P21728; HEK293 TREx D1 cells, calcium flux, dopamine EC80; stronger effect = lower value; activity change, negative = inhibition, % at 10 µM; 360,000 compounds, 3.2% hits; AID 504652; in the data active means activity change below about -30%; further: on the % scale 0 is the no-effect control and ±100 the full control effect
#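 Compound effects on dopamine-evoked calcium signalling were measured in tetracycline-induced HEK293 Trex D1 cells. Dopamine at EC80 followed a 180 s compound pre-read, and fluorescence was tracked kinetically for 180 s more.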
# TRHR enhancer – allosteric enhancers of human TRH receptor; P34981; TRHR cells, fluo-8 calcium fluorescence, EC20 TRH enhancement; enhancement, % at 2 µM; 360,000 compounds, 0.66% hits; in the data active means enhancement above about 30%; further: 0% is about no effect
#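 Enhancer read-out: after compound pinning and an initial kinetic agonist-mode read, an EC20 of TRH (10 nM final) was injected and fluo-8 calcium signal (Ex 480/Em 530) followed at 1 s/cycle for 100 cycles in TRHR-expressing cells.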
# D1 agonist – activates the human D1 dopamine receptor; activation, % at 2 µM; HEK293 T-REx D1 cells, calcium flux, agonist mode; AID 504660; 360,000 compounds, 1% hits; P21728; further: 0% is about no effect
#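 Inducible HEK293 T-REx D1 cells, force-coupled to calcium signalling, were plated at 4000 cells/well with tetracycline and held overnight at 30 C. After no-wash calcium dye loading, compound-evoked calcium rise over 180 s flagged agonists.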
# The depositor's hits bear a star; / = no result given. An excerpt weighted towards active compounds, which were near 4.7% of everything screened. Unless noted, no stated cut-off is given here; in the data, active means activation above about 30%; inactive means the rest.
SMILES,D1 PAM,TRHR ag,D1 antagonist,TRHR enhancer,D1 agonist
Cc1ccc(C(=O)NC(=S)N2CCN(c3ccccc3F)CC2)cc1,-4,0,-42*,-4,1
Cc1cc(C)nc(SCCC(=O)Nc2ccc(F)cc2)n1,4,-1,-14,17,0
CC(C)CN1C(=O)c2ccc(NC(=O)c3cccs3)cc2C1=O,-9,1,-15,38*,2
CCCCCCn1c(=O)c(F)cn(Cc2ccc(OC)c([N+](=O)[O-])c2)c1=O,-5,0,4,5,1
Cn1c(=O)oc2cc(S(=O)(=O)N3CCCC(C(=O)N4CCN(c5cccc(Cl)c5)CC4)C3)ccc21 (stereo not drawn),-3,0,-32*,-9,6
O=C(CN1CCOCC1)c1c[nH]c2ccccc12,2,1,-1,-2,5
CCOc1ccccc1NC(=O)c1ccc2c(c1)CCN2S(C)(=O)=O,6,-2,-1,0,0
CCc1cccc(-n2nnc(-c3nc(-c4ccccc4Cl)no3)c2N)c1,0,-1,-6,9,2
Cc1ccc(NS(=O)(=O)c2cccc(C(=O)NCCc3c[nH]c4ccccc34)c2)c(C)c1,-2,-1,-17,0,3
O=S(=O)(c1ccc(OC(F)(F)F)cc1)N1CCC(c2nc3ccccc3s2)CC1,1,2,5,1,0
CCOc1ccc(-c2cc(C(F)(F)F)c(C#N)c(SCC(=O)Nc3ccccc3)n2)cc1,-3,9,-52*,7,32*
Cc1c(C)n(Cc2ccccc2)c2ccc(C(=O)N3CCN(c4ccc(F)cc4)CC3)cc12,2,0,-74*,0,1
Cc1ccc(C2=NCCn3c2c2ccccc2[n+]3[O-])cc1,-8,0,13,3,-1
O=C(NCCN1CCN(c2ccccc2F)CC1)C1COc2ccccc2C1 (stereo not drawn),-5,0,-57*,6,-2
COCC(=O)NC1CCN(CC(=O)Nc2ccc(OC)cc2[N+](=O)[O-])CC1,-2,-1,-38*,6,0
CC(=O)Nc1ccc(NC(=O)C(C)OC(=O)c2ccc(N(C)C)cc2)cc1 (stereo not drawn),/,0,-16,-4,5
CCOC(=O)C1CCN(C(=O)CN2c3ccc(CC)cc3-c3ccccc3S2(=O)=O)CC1,-1,-3,-33*,8,6
Cc1ccc(Cn2c(C)c3cnn(CC(=O)N4CCN(c5ccc(F)cc5)CC4)c(=O)c3c2C)cc1,-5,-1,1,12,4
CC(=O)Nc1ccc(Nc2ccc3cc(S(=O)(=O)N4CCCCC4)ccc3n2)cc1,-3,0,-1,0,2
O=C(CSc1cn(CC(=O)N2CCOCC2)c2ccccc12)Nc1ccccc1F,2,0,-11,6,2
Cc1cn2c(=O)cc(COC(=O)c3ccc(NC(=O)COc4ccc(C)c(C)c4)cc3)nc2s1,0,1,-36*,-1,2
Cc1cc(NC(=O)CSc2nc(-c3ccc(Cl)cc3)cs2)no1,-3,0,-46*,-1,2
CC[n+]1ccc(/C=C/c2c[nH]c3ccccc23)cc1,-2,17,10,2,64*
N#C/C(=C/c1cc[nH]c1)C(N)=S,-5,0,-1,33*,2
COc1ccc(N=CC2=C(O)CC(C)(C)CC2=O)cc1,-5,0,2,38*,3
SMILES,D1 PAM,TRHR ag,D1 antagonist,TRHR enhancer,D1 agonist
O=C(Nc1ccc(NC(=O)c2cc3ccccc3o2)cc1)c1ccc2c(c1)OCCO2,1,-1,-43*,3,3
Cc1cnc(NC(=O)c2c(-c3ccccc3)noc2C)s1,-6,0,-34*,-1,-1
O=C(Nc1nnc(SCc2ccccn2)s1)C1CC(=O)N(c2ccccc2)C1 (stereo not drawn),-10,0,-78*,7,2
O=C(CSc1ncc(S(=O)(=O)c2ccc(Cl)cc2)c(=O)[nH]1)Nc1cccc(C(F)(F)F)c1,4,0,-32*,-2,0
O=c1oc2c(F)cc(F)cc2cc1S(=O)(=O)c1ccc(F)cc1,-1,-1,6,7,69*
COc1ccccc1Cc1nc2ccccc2nc1SCC(=O)NCc1ccc(C)cc1,1,-1,16,2,2
O=C(NCCO)C(=O)NCC(c1ccc2c(c1)OCO2)N1CCOCC1 (stereo not drawn),-2,0,1,-2,3
CN(Cc1ccccc1)C(=O)CN1C(=O)NC2(CCCC2)C1=O,-11,0,7,5,-1
CCCn1c2ccccc2c2cnn(CC(=O)N3CCC(C)CC3)c(=O)c21,5,0,10,-2,-1
Cc1c(C(=N)C(C#N)C#N)c(=N)oc2c1ccc1ccccc12,5,0,-41*,3,2
CCOC(=O)N1CCC(NC(=O)C2CCCN(Cc3nc(-c4ccc(CC)cc4)oc3C)C2)CC1 (stereo not drawn),-5,-1,-34*,10,37*
CCNC(=O)C(=O)Nc1ccc(OC)c(Cl)c1,-4,0,-14,-5,12
COc1ccccc1-c1cc(NC(=O)COc2ccccc2Cl)n(-c2ccccc2)n1,-4,0,-7,-4,2
Cc1cc(OCC(=O)NC2CCCCC2)ccc1Cl,-7,0,-1,0,-1
Cc1ccc(NC(=O)Cc2ncon2)cc1Cl,-3,1,-45*,0,1
O=S(=O)(c1ccc2[nH]c3c(c2c1)CCCC3)N1CCN(c2cccc(C(F)(F)F)c2)CC1,-1,0,-4,0,-1
CCn1cc(C(=O)N2CCN(c3cccc(C)c3C)CC2)c(=O)c2ccc(C)nc21,-1,-1,22,6,-1
Cn1nc(-c2ccc(OCC(=O)Nc3ccc(Cl)cc3)cc2)c2ccccc2c1=O,-4,-1,2,35*,14
COCCCn1cc(C(=O)c2cc(Br)ccc2O)cc(C#N)c1=O,-4,0,-8,0,6
O=C(O)c1ccc(NC(=O)c2ccc(Br)c(S(=O)(=O)N3CCCC3)c2)cc1,1,0,-4,-2,-1
CCCCNC(=S)Nc1ccc(Oc2ccccc2)cc1,-7,0,-11,-1,22
CCN(Cc1ccccc1)C(=O)c1ccc(C(=O)N(CC)Cc2ccccc2)cc1,1,0,-62*,-5,4
Cc1ccccc1SCCNC(=O)c1ccccc1Br,-1,-1,10,33*,0
CC(=O)c1ccc(OCCCC(=O)Nc2ccc(C)c(S(=O)(=O)N3CCCCC3)c2)cc1,-5,2,-36*,4,20
O=C(NCc1ccco1)c1ccc2c(c1)N(Cc1ccc(Cl)cc1)CCS2,-8,0,-37*,-2,2
NS(=O)(=O)c1cccc(NC(=O)COC(=O)C2CCCCC2)c1,4,2,3,-10,1
COCCCNC(=O)CS(=O)Cc1nc(-c2ccccc2C)oc1C (stereo not drawn),-3,0,-48*,1,2
